Compound activity (PubChem BioAssay)
Most compounds without a hit are left out; they make up all but 28% or so of the library.
DAT uptake mod – changed human dopamine transporter uptake under cocaine IC80 | actives 1.3% (n = 110,000) | LLC-PK1 hDAT cells, [14C]-dopamine uptake with cocaine IC80; actives deviate in either direction | B-score at 10 µM;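 active = Z score or B-score, a plate-position-corrected score, falls beyond the plate's 99.7% confidence bounds, in either direction; inactive = both scores lie inside the 99.7% bounds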
CYP2C19 inh – inhibitors of human CYP2C19; P33261; CYP2C19 Supersomes, luciferin-H EGE luminescence, 30 min; inhibition, % at 5 µM; actives 21% (n = 96,000); AID 778;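 active = CYP2C19 inhibition above a set limit at 5 µM in the primary screen, cut at about 50% in these data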
CYP2C19 activ – increases human CYP2C19 enzyme activity; P33261; activation factor at 5 µM; 96,000 tested, under 10 active; recombinant CYP2C19, luciferin-H EGE luminescence; stronger effect = higher value; 0 = fully inhibited enzyme, 1 = untreated enzyme; AID 1025;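 active = activation factor of at least 2 at 5 µM in the primary screen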
CYP2C9 inh – blocks human cytochrome P450 2C9; inhibition, % at 5 µM; P11712; actives 20% (n = 96,000); CYP2C9 Supersomes, luciferin-H conversion, luminescence;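 active = blocking of liver enzyme CYP2C9 beyond about 50% at 5 µM, limit read from the data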
D1 mod – allosteric modulators of human D1 dopamine receptor; P21728; actives 5.9% (n = 58,000); HEK293 D1, CRE-luciferase, dopamine EC30 potentiation; actives deviate in either direction; AID 641; B-score at 10 µM;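 active = luminescence count or its row- and column-corrected plate score outside the 99.7% band of the plate's sample wells, on either side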
Target sequence (P21728 whole entry, looked up): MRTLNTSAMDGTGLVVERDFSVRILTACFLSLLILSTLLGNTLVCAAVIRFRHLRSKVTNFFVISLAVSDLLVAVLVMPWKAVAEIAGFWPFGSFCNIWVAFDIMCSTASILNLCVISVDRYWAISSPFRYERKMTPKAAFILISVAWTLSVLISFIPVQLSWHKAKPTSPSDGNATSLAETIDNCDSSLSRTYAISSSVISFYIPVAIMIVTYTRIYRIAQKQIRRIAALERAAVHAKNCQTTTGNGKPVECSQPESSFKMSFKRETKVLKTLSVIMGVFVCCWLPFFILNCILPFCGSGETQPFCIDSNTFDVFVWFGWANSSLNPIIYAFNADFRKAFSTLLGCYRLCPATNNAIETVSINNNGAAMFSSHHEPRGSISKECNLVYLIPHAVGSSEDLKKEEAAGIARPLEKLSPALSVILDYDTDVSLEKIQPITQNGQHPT
CYP2C9 activ – activators of human CYP2C9; P11712; recombinant CYP2C9, luciferin-H conversion, luminescence; stronger effect = higher value; factor 1 = untreated enzyme, 0 = blocked; activation factor at 5 µM; actives 1.4% (n = 96,000); AID 1024;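 active = activation factor of 2 or more for CYP2C9 at a 5 µM dose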
Numbers stand for hits; i = inactive; nt = not tested or not shown.

SMILES	DAT uptake mod	CYP2C19 inh	CYP2C19 activ	CYP2C9 inh	D1 mod	CYP2C9 activ
CCOc1c(Br)cc(C2NS(=O)(=O)N=C3CCCCCN32)cc1OC (configuration not stated)	i	68	i	66	i	i
COc1cc(C(=O)Oc2ccccc2/C=N/NC(=O)c2ccc(Cl)cc2Cl)cc(OC)c1OC	i	i	i	97	nt	i
COc1ccc(-c2nnc(SCC(=O)N3CCCCC3)o2)cc1OC	i	i	i	i	i	i
Cc1ccc(Oc2nc(-c3ccccc3)ncc2S(=O)(=O)c2ccc(C)cc2)cc1	i	i	i	i	nt	i
Nn1c(Cc2cccc3ccccc23)nnc1SC1CCOC1=O (configuration not stated)	i	55	i	i	i	2.9
COC(=O)c1cc(NC(=O)CN2C(=O)CSC2=O)ccc1Cl	i	i	i	69	i	i
NC(=O)C1=C[C@@H](C2CCCCC2)C[C@@H](OCCCCO)O1	i	nt	nt	nt	nt	nt
CCCOC(=O)c1ccc(Oc2c(-c3ccc(OC)cc3O)n[nH]c2C)cc1	i	i	i	83	i	i
CCOC(=O)C1=C(C)OC(N)=C(C#N)C1c1c(C)nn(-c2ccc(C)cc2)c1Cl (configuration not stated)	i	100	i	97	i	i
Cn1cnnc1SCCn1c(N2CCCCC2)nc2c1c(=O)[nH]c(=O)n2C	i	i	i	i	i	i
CC(C)(C)OC(=O)N1CCN(c2ccc(CNC(=O)c3ccc(Cl)cc3)cc2)CC1	i	i	i	i	nt	i
CCC(=O)Nc1ccccc1C(=O)OCC(=O)c1ccccc1	i	73	i	91	nt	i
CCOc1cc(S(=O)(=O)NCCN2CCOCC2)c(C)cc1C	i	75	i	i	i	2.1
CCOc1ccc(CCNC(=O)CCn2cccc2)cc1OCC	-4.3	i	i	i	i	i
Cc1ccc(C(=O)OCC(=O)Nc2sc3c(c2C#N)CCCCC3)cc1NC(=O)c1ccco1	i	60	i	92	i	i
C=CCNC(=S)NNC(=O)c1cccn(Cc2ccc(Cl)cc2Cl)c1=O	i	i	i	68	nt	i
Cc1oc(-c2ccc(Cl)cc2)nc1CSCC(=O)NCCCN1CCOCC1	i	i	i	i	i	i
O=C(NCc1ccco1)C1CCCN1C(=O)NCc1ccccc1 (configuration not stated)	i	i	i	i	i	i
CN(c1ccc(C(=O)Nc2nccs2)cc1)S(=O)(=O)c1ccccc1	i	73	i	51	i	i
CCOc1ccccc1-c1cc(C(=O)N/N=C/c2ccc3c(c2)OCO3)c2ccccc2n1	i	50	i	91	nt	i
CCCn1c(=O)[nH]c(=O)c2c1nc(-c1ccc3c(c1)OCCO3)n2CCN1CCOCC1	i	i	i	i	i	i
CC(C)C(c1nnnn1C1CCCC1)N(C)C1CCCCC1 (configuration not stated)	i	i	i	51	i	i
CC(OCC(O)CN(C)CCOc1ccccc1)c1ccc(Cl)cc1 (configuration not stated)	i	75	i	i	i	i
O=C(CSc1nnc(CNC(=O)c2cccs2)o1)Nc1cccc(C(F)(F)F)c1	i	i	i	i	i	i
Cn1c(=O)c2c(ncn2CC(=O)NCc2cccnc2)n(C)c1=O	i	i	i	i	i	i
SMILES	DAT uptake mod	CYP2C19 inh	CYP2C19 activ	CYP2C9 inh	D1 mod	CYP2C9 activ
Cc1cccc(NC(=S)NNC(=S)NCc2ccccc2)c1	i	i	i	59.9	nt	i
Cc1noc(C)c1COc1ccc(C(=O)OCC(=O)Nc2ccc3ccccc3c2)cc1	i	64.7	i	88.3	nt	i
COc1ccccc1-c1nnc(Sc2nc([N+](=O)[O-])nn2C)o1	i	i	i	i	nt	i
O=C(Cn1cnc2c(nnn2Cc2ccc(Cl)cc2)c1=O)NCc1ccco1	i	nt	nt	nt	i	nt
COc1cc(-c2nnc(SCc3c(F)cccc3Cl)o2)cc(OC)c1OC	i	i	i	58.1	i	i
c1ccc2c(c1)oc1c(Nc3ccc(CN4CCOCC4)cc3)ncnc12	i	60	i	i	i	i
CCOc1cc(/C=N/Nc2nc(N3CCCC3)nc(N3CCCC3)n2)ccc1O	i	nt	nt	nt	nt	nt
Cc1ccc(OCCN2C(=O)c3ccccc3C2=O)cc1	i	81	i	i	nt	i
Cc1cc(C)cc(NC(=O)CCNS(=O)(=O)c2ccc3c(c2)oc(=O)n3C)c1	i	nt	nt	nt	i	nt
c1ccc(OCc2nn3c(-c4ccncc4)nnc3s2)cc1	i	99	i	80	i	i
CCSc1ncc(/C=N/Nc2ccccc2)n1C	i	i	i	51.9	nt	i
CCn1c(COc2ccccc2C)nnc1SCC(=O)OC	i	i	i	i	i	i
CC(C)=C1C2CCC1C1C(=O)N(c3nc(-c4ccc(F)cc4)c(C)s3)C(=O)C21 (configuration not stated)	i	i	i	i	nt	i
CCn1c(SCC(N)=O)nc2ccccc2c1=O	i	i	i	i	nt	i
CNS(=O)(=O)c1cccc(C(=O)OC2CCCCC2=O)c1 (configuration not stated)	i	i	i	i	i	i
COc1cc(-c2nnc(-c3ccco3)o2)ccc1OCc1ccccc1	i	nt	nt	nt	i	nt
CCC1CCCCN1CC(=O)Nc1cc(C)nn1-c1nc(C)cc(C)n1 (configuration not stated)	i	52	i	93	i	i
CCCn1cnc2cc(NCc3ccccn3)ccc21	i	i	i	i	i	i
CCOC(=O)COc1ccc(C(=O)c2ccccc2)c(O)c1	i	i	i	i	i	i
Cc1noc(C(=O)N2CCN(c3ccc(F)cc3)CC2)c1Cl	i	nt	nt	nt	i	nt
CC1CCN(C(=O)C(Cc2ccccc2)n2cccc2)CC1 (configuration not stated)	i	93	i	i	i	i
COc1ccc(OC)c(C2=Nn3c(nnc3-c3cccc(OC(C)C)c3)SC2)c1	i	i	i	i	i	i
CCCCCn1c(C(Cc2ccccc2)NC(=O)COC)nc2ccccc21 (configuration not stated)	i	63	i	i	nt	i
C=CCn1c(COc2ccccc2)nnc1SCC(=O)C(C)(C)C	i	64.9	i	i	i	i
O=C(Nc1cnc2sccn2c1=O)c1ccc(Cl)cc1Cl	i	i	i	i	nt	i
CCCN(CC1CC1)C(=O)CSc1ncnc2sc(C)c(C)c12	i	92	i	53	nt	i
CCCCn1c(SCn2nnc3ccccc3c2=O)nc2cc(C(=O)OC)ccc2c1=O	nt	i	i	i	i	i
NS(=O)(=O)c1ccc(CCNC(=O)C2CCCN2C(=O)OCc2ccccc2)cc1 (configuration not stated)	i	i	i	i	i	i
CCOC(=O)c1oc2nc(C)c3c(c2c1N)CC(C)(C)OC3	i	i	i	i	i	i
COc1ccc(NC(=O)COC(=O)[C@@H]2CCCN2C(=O)c2cccs2)c(OC)c1	i	i	i	56.1	nt	i
